Test results published in PubChem BioAssay (NCATS).

Target: Cytochrome P450 3A4 (Homo sapiens) (UniProt P08684)
Test: qHTS Assay for Activators of Cytochrome P450 3A4 (AID 885); further: nearly all actives have a fitted effect of over 65% in size
Conditions: recombinant CYP3A4, Luciferin-PPXE luminescence, 60 min; series mostly up to 57.1 µM; active means well fitted activation curve with a large enough effect; inconclusive means small, poorly fitted or top-dose-only effect; inactive means no such curve, though single readings can be large or run the other way
In short: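 Quantitative HTS format: compounds preincubated with 20nM human CYP3A4 and Luciferin-PPXE substrate at KM, reaction started by NADPH regeneration, stopped after 60 min, luciferase luminescence read 20 min later.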

Chain of Cytochrome P450 3A4 (Homo sapiens) (P08684 whole entry, looked up): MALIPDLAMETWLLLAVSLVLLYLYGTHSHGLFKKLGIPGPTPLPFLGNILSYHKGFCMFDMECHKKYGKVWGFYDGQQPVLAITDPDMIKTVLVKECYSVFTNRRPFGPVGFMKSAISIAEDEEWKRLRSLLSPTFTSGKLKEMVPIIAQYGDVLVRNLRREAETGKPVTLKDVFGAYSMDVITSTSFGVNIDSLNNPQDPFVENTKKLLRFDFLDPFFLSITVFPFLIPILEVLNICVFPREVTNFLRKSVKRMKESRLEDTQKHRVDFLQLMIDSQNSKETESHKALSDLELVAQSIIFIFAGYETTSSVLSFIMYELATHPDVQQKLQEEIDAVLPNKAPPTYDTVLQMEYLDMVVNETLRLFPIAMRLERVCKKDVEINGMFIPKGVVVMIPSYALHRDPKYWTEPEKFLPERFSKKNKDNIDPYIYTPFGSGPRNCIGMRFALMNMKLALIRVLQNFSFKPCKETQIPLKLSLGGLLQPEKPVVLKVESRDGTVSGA

Activity change, positive = activation, inactive:
COc1ccc(-c2ccc3c(n2)CCCN3C[C@H](O)CN2CCCc3nc(-c4ccc(Br)cc4)ccc32)cc1 -31.9% [at 11.4 µM]
COc1ccc(COC(=O)N/N=C2/C[C@@H](O)[C@@H](O)[C@@H]3[C@@H]4C(=O)N(c5cccc(Oc6ccccc6)c5)C(=O)[C@H]4CC[C@@H]23)cc1 -30.5% [at 11.4 µM]
C/C(CCC(=O)OC[C@@H]1O[C@H](C#Cc2ccccc2)C=C[C@@H]1Oc1ccc(C)cc1)=N/OC[C@@H](C)[C@H](OCc1ccccc1)C(C)C -45.8% [at 11.4 µM]
C/C(CCN1CCc2nc(-c3ccccc3)c(-c3ccccc3)cc2C1)=N\O[C@@H](C)CN1CCCc2nc(C)c(C)cc21 -58.8% [at 11.4 µM]
CC(C)C(=O)N[C@@H]1CCCN1C(=O)/C=C\c1ccccc1 -30.2% [at 11.4 µM]
CCc1cc2c(nc1CC)CCN(CC/C(C)=N/OC[C@@H](O)[C@@H]1O[C@@H]3OC(C)(C)O[C@@H]3[C@H]1O)C2 -30.5% [at 11.4 µM]
C/C(CCN1CCCCc2nc(C)c(C)cc21)=N\OC[C@@H](C)[C@H](OCc1ccccc1)C(C)C -49.2% [at 11.4 µM]
C#CCCCO/N=C1/C[C@@H](O)[C@@H](O)[C@@H]2[C@@H]3C(=O)N(C4CCCCC4)C(=O)[C@H]3CC[C@H]12 -57% [at 11.4 µM]
